From PubChem BioAssay (Tox21) come the findings set out here.

Assay [1] is described as follows: Nuclear factor erythroid 2-related factor 2/antioxidant responsive element (Nrf2/ARE) small molecule agonists: qHTS cell viability counter screen in human keratinocytes (AID 1919968; active means well fitted curve in the direction sought with a large enough effect in the repeat runs; an effect the other way counts as inactive or inconclusive; further: nearly all actives have a fitted effect of over 55% in size). An outline of the steps: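 Fluorescence read-out from CellTiter-Fluor after 1 h at 37 C. Wells held HaCaT-derived ARE-luciferase reporter cells (1,500/well) treated 23 h with DMSO-dissolved compounds. Run in the same wells as the luciferase agonist read.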
(In general: qHTS replaces the single test concentration by a dilution series.)

A short description of assay [2]: Nuclear factor erythroid 2-related factor 2/antioxidant responsive element (Nrf2/ARE) small molecule agonists: luciferase reporter gene qHTS assay in human keratinocytes (AID 1919969). Further: nearly all actives have a fitted effect of over 35% in size. Further: potency means the concentration at half of the fitted maximal effect.
In assay [3] the target is Gonadotropin-releasing hormone receptor (Homo sapiens) (UniProt P30968). The assay is described as follows: Human gonadotropin-releasing hormone receptor (GnRHR) small molecule agonists, calcium flux assay in GnRHR-HEK293 cells (AID 1920063). Further: nearly all actives have a fitted effect of over 35% in size. An outline of the steps:
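Calcium-dye fluorescence, Ex/Em=480/540, recorded every 1 sec over 3 min after compound addition to GnRHR-HEK293 cells. Cells had been seeded 18 hours earlier and dye-loaded for 1 hour at 37 C. Fifteen concentrations, triplicates.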
Background: Calcium assays in cells follow changes in intracellular calcium, usually with a dye or a luminescent sensor.

The target of assay [4] is KiSS-1 receptor (Homo sapiens) (UniProt Q969F8). As to the kind of experiment: Human kisspeptin (KISS1R) small molecule agonists, calcium flux assay in KISS1R-HEK293 cells (AID 1920064; active means well fitted curve in the direction sought with a large enough effect in the repeat runs; an effect the other way counts as inactive or inconclusive). An outline of the steps: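 Calcium flux read-out: kinetic fluorescence at Ex/Em=480/540, 1 s intervals over 3 min, after pin-tool compound addition to dye-loaded KISS1R-HEK293 cells. Fifteen concentrations, triplicates.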

Assay [5] can be described thus: G protein-coupled receptor (GPCR) small molecule agonists, calcium flux assay: HEK293 wild type cell line counter screen (AID 1920065). A digest of the protocol:
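Agonist mode; 18 h seeding at 37 C, 1 h dye load at 37 C; compounds pinned from DMSO, ATP as positive control; kinetic fluorescence 480/540 nm, 3 min, 1 s reads; 15 concentrations, triplicate.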

Assay [6] is described as follows: p53 small molecule agonists, cell-based qHTS assay with human liver microsomes (AID 1963577).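 Further: p53 response element beta-lactamase reporter cells with liver microsomes plus NADPH.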 An outline of the steps:
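In this qHTS, p53 response-element beta-lactamase cells receive test compound together with a microsome/NADPH activating system (0.5 mg/mL final each) and are incubated 16 h at 37 C before LiveBLAzer fluorescence detection.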

Assay [7] is described as follows: p53 small molecule agonists, cell-based qHTS assay with rat liver microsomes (AID 1963578). An outline of the steps:
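Agonist mode in p53RE-bla reporter cells, with compounds co-incubated 16 h at 37 C alongside 0.5 mg/mL rat liver microsomes and 0.5 mg/mL NADPH (final), followed by a 2 h LiveBLAzer detection step.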

Assay [8] is described as follows: p53 small molecule agonists, cell-based qHTS assay with human liver microsomes: qHTS cell viability counter screen (AID 1963579). Further: nearly all actives have a fitted effect of over 45% in size. An outline of the steps: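 Metabolically activated exposure: compounds, human liver microsomes and NADPH (0.5 mg/mL final apiece) were added to p53RE-bla cells seeded 5 h earlier, left 16 h at 37 C, and then assessed for viability by CellTiter-Glo luminescence.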

Assay [9] can be described thus: p53 small molecule agonists, cell-based qHTS assay with rat liver microsomes: qHTS cell viability counter screen (AID 1963580). Further: nearly all actives have a fitted effect of over 45% in size. A digest of the protocol: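 Rat liver microsome (0.5 mg/mL final) and NADPH (0.5 mg/mL final) co-incubation with compounds for 16 h at 37 C on HCT-116 p53RE-bla cells; cytotoxicity taken from intracellular ATP luminescence.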
A short description of assay [10]: p53 small molecule agonists, cell-based qHTS assay: qHTS cell viability counter screen (AID 1963581). Further: nearly all actives have a fitted effect of over 45% in size. An outline of the steps:
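Cytotoxicity read-out: ATP-based luminescence (CellTiter-Glo, 30 min RT) measured in the same wells as the p53 reporter assay, HCT-116 p53RE-bla cells, 16 h compound exposure at 37 C.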

Assay [11] is described as follows: p53 small molecule agonists, cell-based qHTS assay (AID 1963582; active means well fitted activation curve with a large enough effect in the signal ratio in the repeat runs, not every such curve was filed as active; the % refers to the signal ratio). A digest of the protocol:
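Fluorescence intensity read-out of a beta-lactamase reporter under a p53 response element. Cells were exposed to DMSO-dissolved compounds for 16 h at 37 C, then developed with FRET substrate for 2 h at RT.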

Assay [12] deals with 5-hydroxytryptamine receptor 2A (Homo sapiens) (UniProt P28223). As to the kind of experiment: 5-hydroxytryptamine receptor 2A (HTR2A) small molecule antagonists, cell-based qHTS assay (AID 1963586). Further: nearly all actives have a fitted effect of over 45% in size. A digest of the protocol: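 CHO cells stably expressing human HTR2A were plated for 18 h at 37 C, then loaded with calcium dye for 1 h. Compounds were preincubated 5 min at room temperature before DOI (4 nM solution) was added. Kinetic fluorescence was read for 3 min.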

The target is the same in assay [13]. The assay is described as follows: 5-hydroxytryptamine receptor 2A (HTR2A) small molecule agonists, cell-based qHTS assay (AID 1963587). Further: nearly all actives have a fitted effect of over 30% in size. A digest of the protocol:
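Kinetic calcium-flux fluorescence (2 min, 1 sec intervals) after compound addition in agonist mode. HTR2A-CHO cells were cultured 18 h, then dye-loaded 1 h at 37 C.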

Assay [14] concerns the target Muscarinic acetylcholine receptor M1 (Homo sapiens) (UniProt P11229). The assay is described as follows: Cholinergic receptor muscarinic 1 (CHRM1) small molecule antagonists, cell-based qHTS assay (AID 1963588). Further: nearly all actives have a fitted effect of over 40% in size. An outline of the steps:
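Compounds were tested at 15 concentrations in three independent runs. Dye-loaded CHRM1-CHO cells were exposed 5 min at room temperature before stimulation by acetylcholine added at 50nM. Intracellular calcium was read kinetically on FDSS for 3 min.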

For assay [15] the target is unchanged. As to the kind of experiment: Cholinergic receptor muscarinic 1 (CHRM1) small molecule agonists, cell-based qHTS assay (AID 1963589). Further: nearly all actives have a fitted effect of over 35% in size. An outline of the steps:
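Calcium flux read-out: kinetic fluorescence at 1 sec intervals after pin-tool compound addition to dye-loaded CHRM1-CHO cells (human M1). Agonist mode; 15 concentrations tested in triplicate independent runs.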

Assay [16] in a line: cAMP Responsive Elements (CRE) small molecule agonists, cell-based qHTS assay (AID 1963590). A digest of the protocol: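 Beta-lactamase reporter readout: LiveBLAzer B/G FRET substrate, 2 h at room temperature, added after 3 h compound treatment of CRE-bla HEK 293T cells at 37 C/5% CO2.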
Assay [17] in a line: cAMP Responsive Elements (CRE) small molecule antagonists, cell-based qHTS assay (AID 1963591; active means well fitted inhibition curve with a large enough effect in the signal ratio in the repeat runs, not every such curve was filed as active; the % refers to the signal ratio). An outline of the steps: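 HEK293T CRE-bla; 18 h preincubation; compound pin-transfer; NKH477 0.25 uM final, 3 h, 37 C; LiveBLAzer FRET substrate 2 h RT.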
In assay [18] the target is Beta-2 adrenergic receptor (Homo sapiens) (UniProt P07550). As to the kind of experiment: Adrenergic beta2 receptor (ADRB2) small molecule antagonists, cell-based qHTS assay (AID 1963592). Further: series mostly up to about 92 µM; nearly all actives have a fitted effect of over 50% in size. An outline of the steps:
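Assay format: CHO-ADRB2 cells, 18-20hr seeding at 37C/5% CO2, then compound plus 1nM isoproterenol agonist mix for 0.5hr RT. Homogeneous time-resolved fluorescence cAMP detection after 1hr, expressed as 665/615 nm ratio.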

For assay [19], the target named is D(2) dopamine receptor (Homo sapiens) (UniProt P14416). The assay is described as follows: Dopamine D2 receptor (DRD2) small molecule agonists, cell-based qHTS assay (AID 1963594). Further: nearly all actives have a fitted effect of over 35% in size. An outline of the steps:
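cAMP accumulation in DRD2-HEK293 cells measured by HTRF after 1 h detection; compounds added 10 min before NKH477 (200nM […]) forskolin-analogue stimulation, 30 min at room temperature, with Ro20-1724 present at 0.1 mM final.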

Assay [20] shares this target. The assay is described as follows: Dopamine D2 receptor (DRD2) small molecule antagonists, cell-based qHTS assay (AID 1963595; active means well fitted inhibition curve with a large enough effect in the signal ratio in the repeat runs, with a control signal flat; the % refers to the signal ratio). A digest of the protocol:
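Readout: HTRF cAMP, cAMP-d2 competing with cellular cAMP for anti-cAMP cryptate, read after 1 h. Cells: DRD2-HEK293. Conditions: 0.1 mM Ro20-1724, 12 nM quinpirole, 200 nM NKH477, 30 min RT.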

Molecules are shown by their SMILES. Results filed as inconclusive are left out. Activity calls are given as the source filed them. Unless noted, the call rests on the fitted dose curve.

Chain of Beta-2 adrenergic receptor (Homo sapiens) (P07550 whole entry, looked up): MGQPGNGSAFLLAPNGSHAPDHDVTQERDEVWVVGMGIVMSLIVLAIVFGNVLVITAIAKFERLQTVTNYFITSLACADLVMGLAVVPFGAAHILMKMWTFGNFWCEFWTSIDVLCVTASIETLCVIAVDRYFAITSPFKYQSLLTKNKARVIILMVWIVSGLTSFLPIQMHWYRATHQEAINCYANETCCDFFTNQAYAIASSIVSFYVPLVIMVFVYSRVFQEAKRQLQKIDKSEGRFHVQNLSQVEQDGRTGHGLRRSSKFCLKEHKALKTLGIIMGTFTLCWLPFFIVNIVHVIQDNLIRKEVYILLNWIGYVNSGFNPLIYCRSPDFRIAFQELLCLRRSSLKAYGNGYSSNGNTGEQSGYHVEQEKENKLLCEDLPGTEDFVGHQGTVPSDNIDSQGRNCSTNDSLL
Chain of 5-hydroxytryptamine receptor 2A (Homo sapiens) (P28223 whole entry, looked up): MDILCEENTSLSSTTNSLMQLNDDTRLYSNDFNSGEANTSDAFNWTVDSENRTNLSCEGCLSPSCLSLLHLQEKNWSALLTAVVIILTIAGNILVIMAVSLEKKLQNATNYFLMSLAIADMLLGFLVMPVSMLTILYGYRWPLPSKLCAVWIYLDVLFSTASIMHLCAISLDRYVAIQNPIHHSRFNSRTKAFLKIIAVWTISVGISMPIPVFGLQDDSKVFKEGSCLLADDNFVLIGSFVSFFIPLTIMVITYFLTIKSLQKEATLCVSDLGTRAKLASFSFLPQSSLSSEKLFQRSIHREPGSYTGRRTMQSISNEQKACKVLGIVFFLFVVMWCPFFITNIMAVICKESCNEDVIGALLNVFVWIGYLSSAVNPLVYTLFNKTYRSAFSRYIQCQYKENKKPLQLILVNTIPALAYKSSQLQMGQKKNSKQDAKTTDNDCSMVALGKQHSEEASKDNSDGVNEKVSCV
Chain of KiSS-1 receptor (Homo sapiens) (Q969F8 whole entry, looked up): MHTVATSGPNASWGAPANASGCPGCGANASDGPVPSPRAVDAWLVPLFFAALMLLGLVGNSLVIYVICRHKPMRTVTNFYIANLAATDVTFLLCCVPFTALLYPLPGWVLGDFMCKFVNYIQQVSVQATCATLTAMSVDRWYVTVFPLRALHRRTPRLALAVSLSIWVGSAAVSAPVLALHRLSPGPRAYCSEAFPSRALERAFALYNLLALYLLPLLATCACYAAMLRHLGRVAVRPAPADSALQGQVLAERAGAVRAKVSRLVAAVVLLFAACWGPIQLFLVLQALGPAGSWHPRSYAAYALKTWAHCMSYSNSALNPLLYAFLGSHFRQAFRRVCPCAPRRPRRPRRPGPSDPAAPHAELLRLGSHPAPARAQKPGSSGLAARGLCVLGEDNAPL
Chain of Muscarinic acetylcholine receptor M1 (Homo sapiens) (P11229 whole entry, looked up): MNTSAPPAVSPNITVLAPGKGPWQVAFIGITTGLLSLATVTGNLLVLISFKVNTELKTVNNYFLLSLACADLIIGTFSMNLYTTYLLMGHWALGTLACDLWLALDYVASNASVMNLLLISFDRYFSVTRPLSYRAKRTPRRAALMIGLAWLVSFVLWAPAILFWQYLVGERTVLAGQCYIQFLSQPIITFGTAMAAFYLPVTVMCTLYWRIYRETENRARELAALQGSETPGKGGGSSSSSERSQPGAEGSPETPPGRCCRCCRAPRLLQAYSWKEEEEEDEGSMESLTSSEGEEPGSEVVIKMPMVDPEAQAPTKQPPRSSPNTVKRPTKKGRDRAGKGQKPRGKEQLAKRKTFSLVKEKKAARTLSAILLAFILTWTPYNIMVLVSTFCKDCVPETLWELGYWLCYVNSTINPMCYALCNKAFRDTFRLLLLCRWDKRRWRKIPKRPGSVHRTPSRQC
Chain of Gonadotropin-releasing hormone receptor (Homo sapiens) (P30968 whole entry, looked up): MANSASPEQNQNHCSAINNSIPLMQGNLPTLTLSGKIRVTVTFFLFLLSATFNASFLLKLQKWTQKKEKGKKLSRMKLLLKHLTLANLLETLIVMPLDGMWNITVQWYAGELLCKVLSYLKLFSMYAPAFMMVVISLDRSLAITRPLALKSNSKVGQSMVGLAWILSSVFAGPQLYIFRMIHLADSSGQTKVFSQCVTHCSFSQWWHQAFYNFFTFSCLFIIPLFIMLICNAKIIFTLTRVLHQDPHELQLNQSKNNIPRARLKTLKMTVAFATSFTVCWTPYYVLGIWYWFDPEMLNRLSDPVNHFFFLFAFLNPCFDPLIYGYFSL
Chain of D(2) dopamine receptor (Homo sapiens) (P14416 whole entry, looked up): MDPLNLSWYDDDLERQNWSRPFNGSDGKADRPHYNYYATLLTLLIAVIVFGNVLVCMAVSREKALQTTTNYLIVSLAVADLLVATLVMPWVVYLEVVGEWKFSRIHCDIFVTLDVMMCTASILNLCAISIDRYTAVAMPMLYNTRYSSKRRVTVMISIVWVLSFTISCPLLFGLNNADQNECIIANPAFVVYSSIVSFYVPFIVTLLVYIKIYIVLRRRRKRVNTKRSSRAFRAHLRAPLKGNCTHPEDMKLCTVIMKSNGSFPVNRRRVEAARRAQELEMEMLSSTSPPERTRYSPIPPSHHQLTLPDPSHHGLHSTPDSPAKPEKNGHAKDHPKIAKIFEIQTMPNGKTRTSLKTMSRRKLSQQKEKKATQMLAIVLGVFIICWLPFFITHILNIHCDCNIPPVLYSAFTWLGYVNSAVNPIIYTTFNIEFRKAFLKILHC

As to `CCCN(CCC)N=O`, the Potency result in assay [1], in assay [2], in assay [3], in assay [4], in assay [5] and in [6] was “inactive” throughout. In addition, the Potency entry in assay [7], in assay [8], in [9], in assay [10], in assay [11] and in [12] was “inactive” throughout. The Potency result in assay [13], in [14], in assay [15], in assay [16], in assay [17] and in [18] was “inactive” each time. The Potency result in assay [19] and in assay [20] was “inactive” each time.

As for `CCOP(=S)(OCC)SCSc1cc(Cl)ccc1Cl`, the Potency entry in assay [1], in [2], in [3], in [4], in assay [5] and in assay [6] was “inactive” in each case. For the same compound, the Potency result in assay [7], in assay [8], in [9], in assay [10], in assay [11] and in [12] was “inactive” each time. The Potency result in [13], in assay [14], in [15], in assay [16], in [17] and in [18] was “inactive” in each case. Further, the Potency result in assay [19] and in assay [20] was “inactive” throughout.

With `OCC(O)CCl` (centres undefined), the Potency entry in assay [1], in assay [2], in [3], in [4], in assay [5] and in assay [6] was “inactive” each time. The Potency result in assay [7], in assay [8], in assay [9], in [10], in [11] and in [12] was “inactive” in each case. In addition, the Potency entry in assay [13], in assay [14], in assay [15], in [16], in assay [17] and in [18] was “inactive” throughout. Moreover, the Potency entry in [19] and in assay [20] was “inactive” in each case.

In the case of `C=CC=O`, the Potency entry in assay [1], in assay [2], in assay [3], in assay [4], in assay [5] and in assay [6] was “inactive” throughout. The Potency result in assay [7], in [8], in assay [9], in assay [10], in assay [11] and in [12] was “inactive” each time. In addition, the Potency result in [13], in assay [14], in [15], in assay [16], in [17] and in assay [18] was “inactive” in each case. The Potency result in assay [19] and in assay [20] was “inactive” throughout.

Turning to `Nc1ccc(-c2ccccc2)cc1`, the Potency entry in assay [1], in [3], in assay [4], in [5], in assay [6] and in assay [7] was “inactive” in each case. Moreover, the Potency entry in assay [8], in [9], in assay [10], in assay [11], in assay [12] and in [13] was “inactive” in each case. Also, the Potency entry in [14], in assay [15], in assay [16], in assay [17], in assay [19] and in assay [20] was “inactive” each time. The Potency in assay [2] is 13.7 µM (active).

For the compound `COc1cc(-c2ccc(N)c(OC)c2)ccc1N`, the Potency entry in [1], in assay [2], in assay [3], in assay [4], in [5] and in assay [6] was “inactive” in each case. For the same compound, the Potency result in assay [7], in assay [8], in assay [9], in [10], in assay [11] and in assay [12] was “inactive” each time. For the same compound, the Potency result in assay [13], in assay [14], in [15], in assay [16], in assay [17] and in assay [19] was “inactive” throughout. Besides, the Potency result in [20] is “inactive”.

In the case of `CCOC(=O)CP(=O)(OCC)OCC`, the Potency entry in [1], in [2], in [3], in [4], in assay [5] and in assay [6] was “inactive” throughout. Also, the Potency entry in [7], in assay [8], in assay [9], in assay [10], in assay [11] and in assay [12] was “inactive” each time. For the same compound, the Potency result in [13], in [14], in assay [15], in assay [16], in [18] and in assay [19] was “inactive” each time.

Consider `BrCc1ccc(Br)cc1`, for which the Potency entry in [1], in assay [2], in [3], in assay [4], in [5] and in assay [6] was “inactive” each time. In addition, the Potency result in assay [7], in assay [8], in [9], in [10], in assay [11] and in assay [12] was “inactive” in each case. Also, the Potency result in assay [13], in assay [14], in [15], in [16], in assay [18] and in assay [19] was “inactive” throughout. Moreover, the Potency entry in assay [20] is “inactive”.

Consider `CC(C)(C1CCC(O)CC1)C1CCC(O)CC1` (centres undefined), for which the Potency result in assay [1], in assay [2], in assay [3], in assay [4], in assay [5] and in assay [6] was “inactive” throughout. The Potency result in [7], in [8], in [9], in [10], in assay [11] and in assay [12] was “inactive” throughout. Besides, the Potency result in [13], in [14], in assay [15], in assay [17], in [18] and in assay [19] was “inactive” each time. For the same compound, the Potency entry in [20] is “inactive”.
